The whole screen tested about 360,000 compounds, of which about 25,000 (6.9%) were called active. Roughly 9% stayed inconclusive and do not appear here. The sample holds actives, similar compounds and a random draw of the others, so the mix is not that of the screen. Values without a mark were called inactive. The call rests on the fitted dose curve; in most records, active means well fitted inhibition curve with a large enough effect; inconclusive means small, poorly fitted or top-dose-only effect; inactive means flat fitted curve, though single readings scatter.
What follows are molecules tested against Luciferin 4-monooxygenase (Photinus pyralis) (UniProt P08659) (assay: qHTS profiling assay for firefly luciferase inhibitor/activator using purifed enzyme and Km concentrations of substrates (counterscreen for miR-21 project)). Conditions: purified FLuc, luminescence inhibition; series mostly up to 57.5 µM; activity change, negative = inhibition: at the top concentration.
Sequence of Luciferin 4-monooxygenase (Photinus pyralis) (P08659 whole entry, looked up): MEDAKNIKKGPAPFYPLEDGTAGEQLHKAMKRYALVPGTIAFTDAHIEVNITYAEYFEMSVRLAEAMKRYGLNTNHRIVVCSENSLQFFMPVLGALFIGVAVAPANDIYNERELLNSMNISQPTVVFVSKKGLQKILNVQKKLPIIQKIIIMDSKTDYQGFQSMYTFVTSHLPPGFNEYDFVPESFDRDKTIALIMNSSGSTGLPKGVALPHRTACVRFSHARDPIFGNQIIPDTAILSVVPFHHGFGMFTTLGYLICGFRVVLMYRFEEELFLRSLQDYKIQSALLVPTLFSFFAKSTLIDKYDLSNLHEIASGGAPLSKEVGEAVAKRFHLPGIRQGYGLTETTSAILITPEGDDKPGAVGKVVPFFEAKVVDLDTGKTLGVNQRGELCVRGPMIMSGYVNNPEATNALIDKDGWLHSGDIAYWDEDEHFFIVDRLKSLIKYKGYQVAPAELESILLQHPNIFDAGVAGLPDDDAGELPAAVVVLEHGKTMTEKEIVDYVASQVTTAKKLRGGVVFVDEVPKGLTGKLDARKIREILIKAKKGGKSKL
From the text: MLPCN Grant: 1 R21 NS059478-01 (miR-21 grant) Assay Provider: NCGC NCGC Assay Overview: Firefly (Photinus pyralis) luciferase is one of the most commonly used transcriptional reporters for a number of reasons. It is considered one of the more dynamically responsive reporters -that is, responsive to changes in reporter transcription - as it requires no post-translational modifications and is enzymatically active directly after protein synthesis (Wood, 1998). Additionally, the half-life of the luciferase protein is short relative to other reporter-gene products (Wood, 1995). Whereas reporters with long half-lives potentially allow for increased signal due to accumulation of reporter-gene product, once accumulated in the cell, dynamic changes in reporter-gene expression may be difficult to detect(Fan and Wood, 2007; Almond et al., 2004). It has been shown that wild-type P. pyralis luciferase has a half-life of approximately […] hours in mammalian cells (Thompson et al., 1991). Firefly luciferase reporter-gene assays are also generally considered one of the most sensitive assay types (Wood, 1995; Wood, 1998). Although light produced in a bioluminescence reaction is of lower intensity than that produced during fluorescence emission, this is offset by little to no background light inherent to luminescent assays. Thus the luciferase reporter can be expressed at much lower levels than fluorescent proteins while still providing robust signal. # However, it was initially observed, in 1991, by Thompson et al., that compounds that resemble the substrates of firefly luciferase (FLuc) can act as competitive inhibitors of the enzyme, and that these compounds, upon interaction with luciferase in the cell, can actually stabilize the protein and increase its half-life. Accumulated intracellular FLuc protein can be measured as an increase in luminescence signal, upon addition of detection reagents (which contain high concentrations of FLuc substrates) commonly used in high-throughput screening. In cell-based reporter gene assays that use FLuc as the reporter gene to quantitate the potential influence of a given compound against the target biology, this apparent increase in luminescence can mistakenly be interpreted as identification of a compound that is active against the target of interest. This is the case for the miR-21 FLuc reporter gene assay used to identify inhibitors of the miR-21 pathway (PubChem AID 2289) - compounds of interest will inhibit miR-21 biogenesis/expression or activity, and are identified by causing an increase in luminescence, due to increased FLuc translation. However, FLuc inhibitory compounds that stabilize the FLuc protein will give an identical read-out, making it difficult to distinguish compounds that are active against the target from those active against FLuc. Previous profiling work to determine the prevalence of compounds that affect FLuc enzymatic activity (PubChem AID 411) identified that ~3% of the MLSMR library (then at ~72K) inhibited FLuc. […] Since the MLSMR had grown to ~350K compounds, and since it was expected that a significant percentage of compounds found active in the miR-21 FLuc assay would be FLuc inhibitors, the library was screened for activity against FLuc using a biochemical assay of purified FLuc and KM concentrations of FLuc substrates (D-luciferin and ATP).
NCGC Assay Protocol Summary: Reagents: 50mM Tris acetate, pH 7.5; 10mM Mg acetate; 10uM D-luciferin (Sigma #L9504); 10uM ATP; 0.01% Tween-20; 0.05% BSA; 10nM P. pyralis luciferase (Sigma #L9506) Control compounds used were two known firefly luciferase inhibitors (compounds (2) and (5) in Auld et al., 2010), and DMSO. […]
With `O=C(Nc1ccc(S(=O)(=O)N2CCc3ccccc3C2)cc1)c1ccccc1` the “activity change, negative = inhibition” value was 0.419%. For `Cc1ccc(S(=O)(=O)NCCC(=O)Nc2ccc(C)c(Cl)c2)cc1C`, the “activity change, negative = inhibition” value was 4.43%. `CSCCC(NC(=O)c1ccc(Cl)cc1Cl)C(=O)NNC(=O)c1csc(N2CCOCC2)n1` (stereo not given) was tested, and the Potency was 23.9 µM (active). For `Cc1ccc(NC(=O)c2cn3c4c(ccc(Cl)c4c2=O)OC(C)C3)cc1C` (stereo not given), the “activity change, negative = inhibition” value was 0.799%. In the case of `O=C(NNC1=NCCC1)c1cccc(S(=O)(=O)N2CCCCC2)c1`, the “activity change, negative = inhibition” value is reported as -1.3%. With `O=C(NNC(=O)C1CCC1)c1ccccc1` the “activity change, negative = inhibition” value was 0.634%. With `C=CCSc1nsc(NC(=O)Nc2cccc(C(C)=O)c2)n1` the Potency was 15.1 µM (active). In the case of `CC(C)N(C(=O)CSc1nnc(NC2CC2)s1)c1ccccc1`, the “activity change, negative = inhibition” value is reported as 1.23%. `O=C(Nc1ccc(C(=O)OCc2cc(=O)n3nc(C4CC4)sc3n2)cc1)c1ccc(F)cc1` was tested, and the “activity change, negative = inhibition” value was -0.0489%. For `O=C(Nc1ccc(S(=O)(=O)N2CCCC2)cc1Cl)C1=COCCO1`, the “activity change, negative = inhibition” value was -1.32%. For `CCOC(=O)C1CCCN(C(=O)c2ccc(C)c(S(=O)(=O)N3CCCCC3)c2)C1` (stereo not given), the “activity change, negative = inhibition” value was -3.18%. `O=C(NCC1CCCO1)c1ccccc1-c1nc(-c2ccccc2Cl)no1` (stereo not given) was tested, and the Potency was 12 µM (active). `O=C(Nc1cccc(Cl)c1)OCc1ccccn1` was tested, and the Potency was 26.9 µM (active). In the case of `C[C@H](OC(=O)n1ccnc1)[C@@H]1O[C@@]2(C)CCC[C@@H]1O2`, the “activity change, negative = inhibition” value is reported as -2.13%. With `CC1=C(C(=O)OCc2ccc(C)cc2)C(c2ccccc2Cl)CC(=O)N1` (stereo not given) the “activity change, negative = inhibition” value was -12.5%. For `CC(=O)c1ccc(OCCCC(=O)Nc2ccc(C)c(S(=O)(=O)N3CCOCC3)c2)cc1`, the “activity change, negative = inhibition” value was -0.819%. `CCOCCCn1c(NN)nc2ccccc2c1=O` was tested, and the “activity change, negative = inhibition” value was 4.5%. With `O=C(NCc1ccccc1)C(c1ccccc1)N(C(=O)c1csnn1)c1ccc(F)cc1` (stereo not given) the “activity change, negative = inhibition” value was 1.31%. `CCN(Cc1ccccc1)S(=O)(=O)c1ccc2c(c1)CCCN2C(C)=O` was tested, and the “activity change, negative = inhibition” value was -8.62%. Molecule `COCCn1c(C)cc(C(=O)CSc2ncnc3sc4c(c23)CCC4)c1C` has an activity change, negative = inhibition of 8.69% [at 2.3 µM]. With `COc1ccc2c(c1)C(c1cccs1)=NNC(c1cccnc1)=N2` the “activity change, negative = inhibition” value was -0.0149%. For `COCCn1c(SCC(=O)Nc2ccc3c(c2)CCC3)nc2ccccc2c1=O`, the “activity change, negative = inhibition” value was 3.78%. `COc1ccc(CCC(=O)N2CCN(S(=O)(=O)c3ccc(OC)cc3)CC2)cc1` was tested, and the “activity change, negative = inhibition” value was 0.133%. For `Cc1ccc(Cn2ccc(NC(=O)C3C4CCC(C4)C3C(=O)O)n2)cc1` (stereo not given), the “activity change, negative = inhibition” value was -2.09%. With `O=C(NCc1ccccc1)c1ccc2c(c1)nc1n2CCCCC1` the Potency was 19 µM (active). In the case of `COc1ccc(OC)c(NC(=O)Cc2cccs2)c1`, the “activity change, negative = inhibition” value is reported as -4.29%. With `CCOc1ccc(NC(=O)Nc2cc(C)ccc2OC)cc1` the Potency was 2.69 µM (active). For `COc1cccc(CNC(=O)CCCC(=O)Nc2cccc([N+](=O)[O-])c2)c1`, the “activity change, negative = inhibition” value was -0.421%. In the case of `CC1=NN(Cc2ccccc2)C(=O)/C1=C/c1ccc(N(C)C)cc1`, the Potency is reported as 6.75 µM (active). `CCN(CC)CCNC(=O)c1ccc(NS(=O)(=O)c2ccc3c(c2)OCCO3)cc1` was tested, and the “activity change, negative = inhibition” value was 5.41%. With `CCOc1ccc2nc(/N=C/c3nc(-c4ccccc4)oc3O)sc2c1` the “activity change, negative = inhibition” value was 2.17%. `O=C(O)c1ccc(N=NN2CCOCC2)cc1` was tested, and the “activity change, negative = inhibition” value was 1.54%. `CCOc1ccccc1C(=O)Nc1ccc2c(c1)N(C)C(=O)c1ccccc1S2` was tested, and the “activity change, negative = inhibition” value was -8.56%. With `Cc1cc(C)nc(SCc2ccccc2C#N)n1` the “activity change, negative = inhibition” value was 0.806%. In the case of `O=C(O)c1cccc(N=NN2CCCCCC2)c1`, the Potency is reported as 6.75 µM (active). For `COc1ccc(-c2cc(C(=O)Nc3sc4c(c3C(N)=O)CCCC4)no2)cc1`, the “activity change, negative = inhibition” value was -17.3%. In the case of `O=C(C1CC(=O)N(C2CCCC2)C1)N1CCN(c2cccc(C(F)(F)F)c2)CC1` (stereo not given), the “activity change, negative = inhibition” value is reported as 3.15%. For `CC(=O)Oc1ccccc1C1=NN(C(C)=O)C(c2ccccc2)C1` (stereo not given), the “activity change, negative = inhibition” value was -0.0618%. In the case of `Cc1ccc(CN(C(=O)c2ccccc2[N+](=O)[O-])c2ccccn2)cc1`, the “activity change, negative = inhibition” value is reported as 2.1%. `Cc1cc(NC(=O)CC(C)C)cc(-c2nc3ncccc3o2)c1O` was tested, and the “activity change, negative = inhibition” value was 2.31%. `CCOc1ccccc1CNC(=O)c1ccc(-n2c(C)cc3c2CCC(C)C3)cc1` (stereo not given) was tested, and the “activity change, negative = inhibition” value was 4.62%. For `OCCCN1c2ccccc2Nc2nnc(-c3ccccc3)cc21`, the Potency was 1.9 µM (active). For `CC(=O)Cn1ncc(N2CCOCC2)c(Br)c1=O`, the “activity change, negative = inhibition” value was -1.76%. In the case of `COc1cccc(NC(=O)N(Cc2cn(C)c3ccccc23)C2CCCCCC2)c1`, the “activity change, negative = inhibition” value is reported as 4.23%. `COc1cccc(OCc2cc(/C=N/NC(=O)c3nc(Cl)c(Cl)c(N)c3Cl)ccc2OC)c1` was tested, and the “activity change, negative = inhibition” value was -11.1%. In the case of `CC(C)c1nc2ccc(C(=O)O)cc2[nH]1`, the Potency is reported as 15.1 µM (active). For `CC(=O)c1ccc(NC(=O)c2ccc3c(Cl)c4c(nc3c2)CCCC4)cc1`, the “activity change, negative = inhibition” value was 3.57%. In the case of `O=C(Nc1ccccc1N1CCN(c2ccccc2)CC1)c1cccc(F)c1`, the “activity change, negative = inhibition” value is reported as -0.474%. For `COCc1nnc(NC(=O)CS(=O)(=O)Cc2ccccc2)s1`, the “activity change, negative = inhibition” value was 0.467%. With `CCC(=O)Nc1ccc2nn(-c3ccc(F)cc3)nc2c1` the Potency was 1.35 µM (active).

— PubChem BioAssay AID588342 (National Center for Advancing Translational Sciences (NCATS), 2011)
Further: nearly all actives have a fitted effect of over 55% in size.
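Wherever activity change, negative = inhibition is given: plate controls were vehicle for no effect and reference inhibitor for full effect.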
